Some test systems named below: PDGFRA; PDGFRB; PDPK1; PFTAIRE2; PHKG1; PHKG2; PIK3C2B.
Common to all, as to details: concentration: 1 μM,replicates: in singlicate; n = 1
In another assay the test system is T1, PCTK2.
T1 construct: gene CDK17

The test system of another assay is T2, PCTK3.
T2 construct: gene CDK18

The next assay has as its system T3, PFTK1.
T3 construct: gene CDK14

Molecules are shown by their SMILES.
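Also: KINOMEscan kinase panel screen.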

As for `Cc1cc2cn[nH]c2cc1-c1cccc2c(N)c(C(N)=O)nnc12`, the “%Inh” value turned out to be 14% with PCTK2; 26% in the assay with PCTK3; 34% in the assay on PDGFRA; 18% in the assay on PDGFRB; 0% in the assay with PDPK1; 29% with PFTAIRE2. Besides, the “%Inh” value in the assay with PFTK1 is 0%; with PHKG1, 26%; in the assay with PHKG2, 0%; in the assay on PIK3C2B it was 0%.
Consider `Cl.Oc1cc(-c2nc(-c3ccccc3)[nH]c2-c2ccncc2)ccc1Cl` [SB-386023], for which the “%Inh” value was 0% in the assay on PCTK2; 0% in the assay on PCTK3; 0% in the assay with PDGFRA; 11% in the assay with PDGFRB; 2% with PDPK1; 23% in the assay with PFTAIRE2. Moreover, the “%Inh” value in the assay with PFTK1 is listed as 0%; in the assay with PHKG1 it was 0%; in the assay on PHKG2, 0%; in the assay with PIK3C2B, 7%.
Take `COc1ccc(C[C@@H](CN)NC(=O)c2cc(Br)c(-c3ccnc4[nH]ccc34)s2)cc1.Cl.Cl` [GSK1389063]: the “%Inh” value with PCTK2 is 0%; in the assay with PCTK3, 0%; in the assay with PDGFRA it was 62%; in the assay on PDGFRB it was 96.3%; in the assay on PDPK1, 32%; with PFTAIRE2 it was 3%. For the same compound, the “%Inh” value was determined as 16% with PFTK1, 45% in the assay with PHKG1, 24% in the assay with PHKG2 and 0% in the assay on PIK3C2B.
`Cc1ccc2c(-c3ccncc3)c(-c3ccc(F)cc3)nn2c1.Cl` [GW461484]: the “%Inh” value came out at 0% in the assay with PCTK2; 11% in the assay on PCTK3; 0% in the assay on PDGFRA; 8% in the assay on PDGFRB; 0% in the assay with PDPK1; 0% in the assay with PFTAIRE2. Besides, the “%Inh” value is 0% with PFTK1, 33% in the assay with PHKG1, 0% with PHKG2 and 0% with PIK3C2B.
`CCN(CC)CCOc1ccc(Nc2ncc3cc(-c4c(Cl)cccc4Cl)c(=O)n(C)c3n2)cc1` [SB-601273]: the “%Inh” value worked out at 24% in the assay with PCTK2; 0% with PCTK3; 99.8% in the assay on PDGFRA; 100% with PDGFRB; 0% in the assay with PDPK1; 19% with PFTAIRE2. For the same compound, the “%Inh” value with PFTK1 stood at 0%; with PHKG1, 0%; in the assay with PHKG2, 30%; in the assay on PIK3C2B, 85%.
On to `C[C@@H](Oc1cc(-c2cnn(C3CCNCC3)c2)cnc1N)c1c(Cl)ccc(F)c1Cl`, for which the “%Inh” value was 4% with PCTK2; 6% in the assay on PCTK3; 23% with PDGFRA; 0% with PDGFRB; 14% in the assay with PDPK1; 1% in the assay on PFTAIRE2. In addition, the “%Inh” value in the assay on PFTK1 is 0%; in the assay on PHKG1, 24%; in the assay with PHKG2, 7%; with PIK3C2B, 10%.
Consider `CC(C)N1C(=O)Cc2cc(Nc3ncc(C(F)(F)F)c(NCc4cccc(S(C)(=O)=O)c4)n3)ccc21`, for which the “%Inh” value with PCTK2 was found to be 20%; with PCTK3, 7%; with PDGFRA it was 36%; in the assay with PDGFRB, 71%; in the assay with PDPK1 it was 0%; in the assay on PFTAIRE2 it was 6%. For the same compound, the “%Inh” value came to 14% in the assay on PFTK1, 0% in the assay on PHKG1, 26% with PHKG2 and 3% with PIK3C2B.
Consider `CNC(=O)c1ccccc1Sc1ccc2c(/C=C/c3ccccn3)n[nH]c2c1`, for which the “%Inh” value with PCTK2 is reported as 0%; with PCTK3, 8%; in the assay with PDGFRA, 99.9%; in the assay on PDGFRB, 100%; with PDPK1, 0%; with PFTAIRE2, 14%. Besides, the “%Inh” value in the assay on PFTK1 was 2%; in the assay with PHKG1, 16%; with PHKG2 it was 0%; with PIK3C2B it was 0%.
Take `Cc1ccc(-n2nc(C(C)(C)C)cc2NC(=O)Nc2ccc(OCCN3CCOCC3)c3ccccc23)cc1` [GW839464]: the “%Inh” value with PCTK2 amounted to 13%; with PCTK3 it was 2%; in the assay on PDGFRA it was 0%; in the assay on PDGFRB, 87%; in the assay with PDPK1 it was 0%; in the assay on PFTAIRE2, 0%. Besides, the “%Inh” value in the assay with PFTK1 turned out to be 2%; in the assay on PHKG1 it was 0%; in the assay on PHKG2 it was 8%; in the assay on PIK3C2B, 0%.
Regarding `CN(C)CCOc1ccc(-c2cc(-c3c[nH]nc3-c3ccccn3)ccn2)cc1` [GW835314], the “%Inh” value came out at 7% in the assay on PCTK2; 2% in the assay with PCTK3; 29% with PDGFRA; 20% in the assay with PDGFRB; 15% with PDPK1; 19% in the assay with PFTAIRE2. The “%Inh” value is listed as 1% in the assay with PFTK1, 47% in the assay on PHKG1, 0% in the assay on PHKG2 and 0% in the assay with PIK3C2B.
Regarding `Nc1nc(Nc2ccccc2)cc(-c2ccc3c(N)n[nH]c3c2)n1` [GSK2225749], the “%Inh” value was determined as 0% with PCTK2; 0% in the assay with PCTK3; 4% in the assay with PDGFRA; 2% in the assay on PDGFRB; 15% in the assay on PFTAIRE2; 9% in the assay on PFTK1. In addition, the “%Inh” value with PHKG1 is 0%; in the assay on PHKG2, 0%; in the assay with PIK3C2B it was 2%.
With `C=CC(=O)Nc1cc2c(Nc3ccc(F)c(Cl)c3)ncnc2cc1OCCCN1CCOCC1` [GW781483], the “%Inh” value amounted to 0% in the assay on PCTK2; 0% with PCTK3; 77% with PDGFRA; 15% in the assay with PDGFRB; 0% in the assay on PDPK1; 15% with PFTAIRE2. Also, the “%Inh” value amounted to 0% with PFTK1, 0% with PHKG1, 0% with PHKG2 and 2% in the assay with PIK3C2B.
For the compound `CC(C)Nc1cc(-c2ccc3c(N)n[nH]c3c2)nc(N)n1` [GSK2221681], the “%Inh” value with PCTK2 was found to be 0%; in the assay on PCTK3, 10%; in the assay with PDGFRA, 1%; with PDGFRB, 5%; in the assay with PFTAIRE2 it was 10%; with PFTK1, 0%. Moreover, the “%Inh” value was 11% with PHKG1, 0% in the assay on PHKG2 and 0% in the assay with PIK3C2B.
Consider `Cc1occc1-c1nc(N)c(OC[C@@H](N)Cc2c[nH]c3ccccc23)cc1-c1cc2c(C)n[nH]c2cn1` [GSK1660450], for which the “%Inh” value in the assay on PCTK2 is 0%; in the assay on PCTK3 it was 0%; in the assay on PDGFRA it was 0%; with PDGFRB, 49%; with PDPK1, 0%; in the assay on PFTAIRE2 it was 100%. Besides, the “%Inh” value came out at 45% with PFTK1, 84% in the assay with PHKG1, 11% in the assay on PHKG2 and 0% in the assay on PIK3C2B.

(Values after article PMC5540273 (PLoS ONE, 2017).)
